Screening data (PubChem)
Rows were chosen to be rich in hits. Some 28% of all compounds tested hit in one or more screens of this group.
CYP2C9 act – activators of human CYP2C9; P11712; recombinant CYP2C9, luciferin-H conversion, luminescence; stronger effect = higher value; factor 1 = untreated enzyme, 0 = blocked; activation factor at 5 µM; 1.4% of 96,000 active; AID 1024;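 active = activation factor of 2 or more for CYP2C9 at a 5 µM dose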;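 also: 0 = sulfaphenazole-blocked wells and 1 = vehicle-only wells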
Target sequence (P11712 whole entry, looked up): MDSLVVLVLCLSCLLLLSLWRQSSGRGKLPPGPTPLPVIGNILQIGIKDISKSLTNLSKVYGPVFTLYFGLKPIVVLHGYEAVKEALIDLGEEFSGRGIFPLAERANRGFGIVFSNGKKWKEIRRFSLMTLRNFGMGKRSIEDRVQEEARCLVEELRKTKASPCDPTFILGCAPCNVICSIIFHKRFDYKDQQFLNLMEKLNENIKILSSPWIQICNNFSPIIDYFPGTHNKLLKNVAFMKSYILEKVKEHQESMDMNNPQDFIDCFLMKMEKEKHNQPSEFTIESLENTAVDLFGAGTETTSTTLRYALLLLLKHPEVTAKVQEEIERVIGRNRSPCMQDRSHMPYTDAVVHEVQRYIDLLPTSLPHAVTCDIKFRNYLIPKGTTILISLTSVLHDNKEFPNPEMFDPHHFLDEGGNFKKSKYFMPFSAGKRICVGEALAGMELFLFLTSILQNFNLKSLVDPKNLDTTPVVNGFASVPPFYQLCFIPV
CYP2C9 inh – human CYP2C9 inhibition; P11712; CYP2C9 Supersomes, luciferin-H conversion, luminescence; inhibition, % at 5 µM; 20% of 96,000 active;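 active = blocking of liver enzyme CYP2C9 beyond about 50% at 5 µM, limit read from the data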
D1 allo mod – allosteric modulators of human D1 dopamine receptor; B-score at 10 µM; HEK293 D1, CRE-luciferase, dopamine EC30 potentiation; actives deviate in either direction; AID 641; 5.9% of 58,000 active;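 active = luminescence count or its row- and column-corrected plate score outside the 99.7% band of the plate's sample wells, on either side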
CYP2C19 activ – activators of human cytochrome P450 2C19; activation factor at 5 µM; recombinant CYP2C19, luciferin-H EGE luminescence; stronger effect = higher value; 0 = fully inhibited enzyme, 1 = untreated enzyme; 96,000 tested, under 10 active; AID 1025;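 active = activation factor of at least 2 at 5 µM in the primary screen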;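 also: 0 = wells with 2.5 mM tranylcypromine and 1 = vehicle-only wells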
CYP2C19 inhib – inhibitors of human CYP2C19; inhibition, % at 5 µM; AID 778; P33261; CYP2C19 Supersomes, luciferin-H EGE luminescence, 30 min; 21% of 96,000 active;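 active = CYP2C19 inhibition above a set limit at 5 µM in the primary screen, cut at about 50% in these data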;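 also: plate controls were negative control wells for no effect and 2.5 mM tranylcypromine positive control for full effect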
DAT uptake mod – changed human dopamine transporter uptake under cocaine IC80; Q01959; LLC-PK1 hDAT cells, [14C]-dopamine uptake with cocaine IC80; actives deviate in either direction; B-score at 10 µM; 1.3% of 110,000 active; AID 449768;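 active = Z score or B-score, a plate-position-corrected score, falls beyond the plate's 99.7% confidence bounds, in either direction; inactive = both scores lie inside the 99.7% bounds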;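 also: scored against the spread of the other compound wells on the same plate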
* marks the source's active call; other numbers are inactive results; nt = no result shown.

SMILES	CYP2C9 act	CYP2C9 inh	D1 allo mod	CYP2C19 activ	CYP2C19 inhib	DAT uptake mod
O=C(Nc1ccc(Cl)cc1)C1=Cc2cc(Cl)ccc2OC1	1.2	-20	nt	1.1	-12	-0.0018
CCOc1cccc2cc(C(=O)N3CCc4ccccc4C3)c(=O)oc12	2.5*	-146	0.047	0.3	68*	0.3
CO/N=C/NC(=O)NOCc1ccc(Cl)cc1Cl	0.9	14	nt	0.5	52*	-1.3
COc1ccc(-c2[nH]ncc2-c2cnn(-c3ccccc3)c2)c(O)c1	0.2	82*	2.5	0.3	69*	0.69
CCOC(=O)Cn1c(=O)sc2ccccc21	1	4	-0.7	0.5	47	0.044
N#Cc1cc2c(nc1SCc1cccc(Cl)c1)CCCCC2	0.9	10	nt	0.9	15	0.0097
CCC(=O)Nc1cc2nn(-c3ccc(OC)cc3)nc2cc1C	0.9	9	-5*	0.9	7	-1.2
CCC(C)c1c(O)nc(SCC(=O)Nc2ccccc2)[nH]c1=O (stereo not given)	0.2	76*	nt	0.3	73*	0.0089
CC12CCC(C(=O)Nc3cc(Cl)ccc3Cl)(C/C1=N\O)C2(C)C (stereo not given)	3.1*	-206	nt	0.7	26	0.01
Cc1ccc(CC(=O)NCC(C)C)cc1	0.8	15	-0.27	0.2	79*	-0.17
Cc1ccc(C2=NOC(C)(c3nnc(-c4ccc(F)cc4)o3)C2)cc1 (stereo not given)	nt	nt	nt	nt	nt	-0.16
Brc1ccc(Cn2c(-c3cncs3)nc3ccccc32)cc1	nt	nt	nt	nt	nt	-0.3
CC1=C[C@@H](C)[C@@H](c2ccccc2)OC1=O	nt	nt	nt	nt	nt	-0.17
CCOC(=O)c1c(C)[nH]c(C(=O)COC(=O)CSC)c1C	0.4	56*	nt	0.6	41	0.85
O=C(C1CCC1)N1CCC(c2nc3c(nnn3Cc3c(F)cccc3Cl)c(=O)[nH]2)CC1	0.3	71*	0.93	0.8	18	2.8*
COc1cc(OC)nc(Oc2ccccc2C(=O)Oc2ccc(F)cc2Cl)n1	0.6	42	nt	0.7	33	-0.15
CCN1CCC(C(=O)NC2CCCC2)(N(Cc2cccs2)C(=O)Cn2nnc3ccccc32)CC1	1.1	-14	-0.28	1	-4	nt
Cc1c(C(=O)NCC(C)C)sc2nc(-c3ccc(F)cc3)cn12	0.9	14	0.17	1	-2	-0.48
CCOC(=O)c1c(NC(=O)C2C3CCC(O3)C2C(=O)O)sc(C)c1-c1ccc(F)cc1 (stereo not given)	0.9	13	nt	0.8	16	-0.75
CC(=O)c1c(C)nc(-c2ccccc2)nc1NC(=O)C(C)C	0.3	74*	nt	0.6	43	-1.1
CCC(=O)Nc1ccc(NC(=O)c2ccccn2)cn1	1.2	-24	-2.9	1.1	-8	0.71
CCOC(=O)C1CCCN(CC(=O)Nc2c(C(=O)OC)[nH]c3ccccc23)C1 (stereo not given)	0.9	12	1.3	0.7	27	-0.43
CC(O)(CS(=O)(=O)Cc1ccccc1Cl)C(=O)Nc1cccc(C(F)(F)F)c1 (stereo not given)	0.6	38	nt	0.5	54*	-1.8
S=c1[nH]nc(C2CCCCC2)n1/N=C/c1ccc(Br)s1	0.9	6	nt	0.6	37	0.41
C=CCN(CC=C)S(=O)(=O)c1ccc2nc(NC(=O)C(C)C)sc2c1	0.1	93*	3.4	0.2	81*	1.5
SMILES	CYP2C9 act	CYP2C9 inh	D1 allo mod	CYP2C19 activ	CYP2C19 inhib	DAT uptake mod
CC1(c2ccccc2)NC(=O)N(CCN2C(=O)c3ccccc3C2=O)C1=O (stereo not given)	0.3	67*	0.21	0	96*	-0.16
CCOC(=O)CSc1nc2sc3c(c2c(=O)n1C1CCCCC1)CCN(C)C3	nt	nt	nt	nt	nt	-0.1
CC1CCCC(C)N1C(=O)CSc1nnc(-c2cccs2)o1 (stereo not given)	0.5	48	0.82	0.2	84*	0.52
Clc1ccc(Cn2c(-c3cccnc3Cl)nc3ccccc32)c(Cl)c1	0.4	58*	nt	0.4	60*	0.31
Cc1nc(NCCc2ccccc2)c2oc3ccccc3c2n1	0.5	48	nt	0.7	31	1.1
O=C(C1CCC1)N1CCc2cc(S(=O)(=O)NCCN3CCN(c4ccccc4F)CC3)ccc21	0.4	59*	-1.3	0.5	48	0.65
O=C(NCCN1CCN(c2ccccc2F)CC1)C1CCCN(S(=O)(=O)c2cnc[nH]2)C1 (stereo not given)	0.9	7	-3.2*	1	-5	nt
CC(=O)c1ccc(NC(=O)CN2C(=O)COc3ccc(Cl)cc32)cc1	1	-2	-1.6	0.2	75*	-0.44
O=C(N/N=C/c1ccc([N+](=O)[O-])cc1)c1ccc2nc[nH]c2c1	0.8	21	nt	1.1	-8	0.008
CCOc1ccc(OCCN2C(=O)NC3(CCCc4ccccc43)C2=O)cc1 (stereo not given)	0.6	45	-0.37	0.8	18	1
CC(=O)Nc1ccc(S(=O)(=O)N(c2cccnc2)S(=O)(=O)c2ccc(NC(C)=O)cc2)cc1	nt	nt	nt	nt	nt	-0.0037
COc1cc(CCCN2C(=O)C(=O)NC[C@@H]2C(C)O)cc(OC)c1OC (stereo not given in full)	nt	nt	nt	nt	nt	-0.38
COc1ccc(CCNC(=O)CCN2C(=O)COc3ccccc32)cc1OC	0.8	24	0.15	0.2	82*	0.12
CCCCN(CCCC)S(=O)(=O)c1ccc(NS(=O)(=O)c2ccc(NC(C)=O)cc2)cc1	0.2	84*	nt	0.8	25	1.5
CCOC(=O)N1CCN(C(=O)CN(Cc2ccc(Cl)cc2)S(=O)(=O)c2ccc(C)cc2)CC1	0.1	90*	nt	0	96*	1.8
c1cc2c(cc1-c1cnc3n1CCC3)OCCO2	1	-2	-2.8	1	-3	0.11
O=C(CN(Cc1ccc(F)cc1)C(=O)CCC(=O)Nc1ccccn1)NCc1ccco1	0.7	31	-0.016	0.7	31	0.0032
O=C(Nc1cccc(F)c1)C1CCN(C(=O)Cc2ccccc2)CC1	0.9	10	-0.23	0.9	13	1.3
O=C1CC2(CCCC2)Oc2ccccc21	nt	nt	nt	nt	nt	-0.24
Cc1ccc(S(=O)(=O)N2CCC(C(=O)N[C@H](C(=O)NCC3CCCO3)C(C)C)CC2)cc1 (stereo not given in full)	1	-1	-0.64	1	5	-0.44
CCCCn1c(SCC(=O)NCc2ccco2)nc2ccc(N3CCOCC3)cc2c1=O	0.4	60*	0.65	0.8	22	1.1
Cc1ccc(-c2noc(-c3cccs3)n2)cc1	1.1	-7	-1.9	1	4	0.12
CCCCN1C(=S)NC[C@@H]1Cc1ccc(O)cc1	nt	nt	nt	nt	nt	-1.1
c1coc(-c2nc(-c3ccncc3)no2)c1	0.7	35	nt	0.1	87*	-0.46
Brc1ccc(-c2cnc(-c3cccs3)o2)cc1	0.4	59*	-0.059	0.7	31	-0.56
Cc1ccc(S(=O)(=O)N2CCC(=O)N(C(COCc3cccc(C(F)(F)F)c3)Cc3ccccc3)CC2)cc1 (stereo not given)	nt	nt	nt	nt	nt	0.75
CCOC(=O)c1[nH]c(C)c(C(=O)Nc2ccccc2C)c1C	1.1	-11	-0.081	0.4	56*	-0.49
Cc1ccc(-c2onc3ccc(C4(C)OCCO4)cc23)cc1	0.5	54*	nt	0.4	60*	-0.71
O=C(OCCCc1ccncc1)c1ccc(S(=O)(=O)N2CCOCC2)cc1	0	97*	0.26	0	96*	-0.038
